A number with no mark means an inactive call. Calls come from the whole dose curve; as a rule, active = well fitted activation curve with a large enough effect in the repeat runs; inconclusive = weak or mixed curves; inactive = flat fitted curve, though single readings scatter.
Experiment: Caspase-3/7 induction in CHO-K1 cells by small molecules, qHTS assay (AID 1346980); note: nearly all actives have a fitted effect of over 15% in size
Conditions: CHO-K1 caspase-3/7 induction, Caspase-Glo luminescence, 17 h; series mostly up to 92.4 µM; caspase-3/7 activation: at the top concentration
Text: National Center for Advancing Translational Sciences [NCATS]
NIH Chemical Genomics Center [NCGC]
U.S. Environmental Protection Agency [EPA]
National Institutes of Environmental Health Sciences [NIEHS]
National Toxicology Program [NTP]
Apoptosis is a process of programmed cell death and plays a central role in the development of multicellular organisms. It is a highly regulated process and induces cell death by activating caspases, which are the members of cysteine aspartic acid-specific protease (caspase) family. Caspases involved in apoptosis are classified by their mechanism of action as initiator caspases (caspase-2, -8, -9 and -10) and executioner caspases (caspase-3, -6, and -7). Inhibition of apoptosis results in number of cancers, autoimmune diseases, inflammatory diseases and viral infection. To identify small molecule compounds that induce apoptosis, a homogeneous, luminescent Caspase-Glo 3/7 assay was used. Wild type CHO-K1 cells were used to screen Tox21 libraries for identifying caspase-3/7 activity inducers.
CHO-K1 cells were dispensed at 1,500 per well in 5uL of culture medium into white solid bottom 1536-well plates (Corning Life Sciences, Corning, NY) using a Multidrop Combi (Thermo Scientific, Waltham, MA) dispenser. The assay plates were incubated at 37 C and 5% CO2 for 5hr, and then 23nL of compounds dissolved in DMSO and positive control were transferred using a Pintool station (Wako, San Diego, CA). The assay plates were incubated at 37C and 5% CO2 for 17hr. For caspase-3/7 activity read, 4uL of Caspase-Glo 3/7 reagent (Promega Corporation, Madison, WI) was added to each well of the assay plates using Flying Reagent Dispenser (FRD, Aurora Discovery, San Diego, CA) and incubated the assay plates at room temperature for 30min. The luminescence signal was quantified using a ViewLux plate reader (Perkin Elmer, Shelton, CT).
% is set by controls: 0 for no effect and ±100 for the full control effect.

Structure (SMILES) | caspase-3/7 activation
O=c1c2ccccc2nnn1CCl | 0.614%
CCCCOC(O)CC (stereo not given) | -0.0831%
O=C(O)[C@@H]1[C@H]2C[C@H]3c4[nH]c5ccccc5c4CCN3C[C@@H]2CC[C@@H]1O | 0.452% [at 42.5 µM]
CCN(CC)CCOC(=O)C1(c2ccccc2)CCCC1 | -1.8% [at 42.5 µM]
CCCCCCCCCCCCCCCBr | -1.15% [at 42.5 µM]
Cc1cc(NC(=O)C(=O)O)cc(C)c1Oc1ccc(O)c2c1CCC2 | 1.43%
O=C(NN1CCCC1)NS(=O)(=O)c1ccc(Cl)cc1 | 1.38% [at 42.5 µM]
CN(C)CCCOc1nn(Cc2ccccc2)c2ccccc12 | 1.62% [at 42.5 µM]
Oc1ccc2c(c1)OCO2 | -0.152%
CCOC(=O)C1=NN(c2ccccc2)C(=O)C1 | 0.0536%
SC1CCCC1 | -1.6%
Cc1c(Cn2ccnc2)c2ccccc2n1CCC(=O)O | -0.604% [at 42.5 µM]
CC(C)c1ccc2c(C(C)C)cc(C(C)C)c(S(=O)(=O)O)c2c1 | 0.147%
NCCCN(CCO)CCO | 0.0299%
Cc1cccc(C(C)(C)C)c1O | 6.01%
CC(=O)O[C@H]1C[C@@H]2CC[C@@H]3[C@H](CC[C@@]4(C)[C@H]3C[C@H]([N+]3(C)CCCCC3)[C@@H]4OC(C)=O)[C@@]2(C)C[C@@H]1N1CCCCC1 | 1.94% [at 42.5 µM]
CCCCOc1ccc(CC(=O)NO)cc1 | -0.548% [at 42.5 µM]
CCOC(=O)CC(=O)c1cc(F)c(Cl)nc1Cl | 0.591%
CN(C)C/C=C(/c1ccc(Br)cc1)c1cccnc1 | -1.09% [at 42.5 µM]
CC(=O)[C@@]1(O)CC[C@H]2[C@@H]3C[C@H](C)C4=CC(=O)CC[C@]4(C)[C@H]3CC[C@@]21C | 1.99% [at 42.5 µM]

Structure (SMILES) | caspase-3/7 activation
c1ccc(CNCc2ccccc2)cc1 | 0.452%
NC1CCN(c2nc3c(cc2F)c(=O)c(C(=O)O)cn3-c2ccc(F)cc2F)C1 (stereo not given) | -0.678% [at 42.5 µM]
CCCC(C)C | 0.052%
CCCCOC(=O)/C=C\C(=O)OCCCC | 0.439%
Nc1ccc(C(=O)Nc2ccccc2N)cc1 | 0.663% [at 42.5 µM]
N#CCCNCCC#N | 0.0968%
CCN(CC)C(C)=O | 0.988%
CN(C)CCCNCCCN | -0.265%
Cc1cc(CC(=O)O)c(C)n1-c1ccc(Cl)cc1 | -1.22% [at 42.5 µM]
Oc1ccc(O)c2c(O)cccc12 | -0.0004%
CCCCCCOC(=O)CCC | -0.255%
CN1CCC(=C2c3ccccc3CCc3sccc32)CC1 | 0.0521% [at 42.5 µM]
CCCC[C@H]1CN(CC2CCOCC2)C(=O)OC12CCN(C1(C)CCN(C(=O)c3c(C)ncnc3C)CC1)CC2 | -0.86%
CCCCCCCCCCCCC(=O)O | -3.05%
CCCc1ccccc1 | 1.09%
Oc1ccc(Sc2ccc(O)cc2)cc1 | -1.55%
Cl/C(=C\n1cncn1)c1ccc(Cl)cc1Cl | 0.228% [at 42.5 µM]
CC(=O)NCCCS(=O)(=O)O | 0.274% [at 42.5 µM]
O=C=NC1CCC(CC2CCC(N=C=O)CC2)CC1 (stereo not given) | 2.01%
CCCCc1cc2ccccc2c(OCCN(C)C)n1 | -0.431% [at 42.5 µM]

— PubChem BioAssay (Tox21)
